The values below come from PubChem BioAssay (NCATS).

Structures are written as SMILES. Results filed as inconclusive are left out. Where a call stands in place of a potency, no number is given. Calls of active or inactive are those of the source. Calls follow the shape of the full dose curve.

For this test, the target named is Atrial natriuretic peptide receptor 1 (Homo sapiens) (UniProt P16066). The test can be described thus: Natriuretic polypeptide receptor (hNpr1) antagonism - Pilot CMLD screen (AID 1347052).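 Also: HEK293 cells with hNpr1 stimulated by hNppA peptide at 0.1 nM; cGMP level read as GloSensor luciferase luminescence after agonist stimulation; series mostly up to about 9.2 µM.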
Chain of Atrial natriuretic peptide receptor 1 (Homo sapiens) (P16066 whole entry, looked up): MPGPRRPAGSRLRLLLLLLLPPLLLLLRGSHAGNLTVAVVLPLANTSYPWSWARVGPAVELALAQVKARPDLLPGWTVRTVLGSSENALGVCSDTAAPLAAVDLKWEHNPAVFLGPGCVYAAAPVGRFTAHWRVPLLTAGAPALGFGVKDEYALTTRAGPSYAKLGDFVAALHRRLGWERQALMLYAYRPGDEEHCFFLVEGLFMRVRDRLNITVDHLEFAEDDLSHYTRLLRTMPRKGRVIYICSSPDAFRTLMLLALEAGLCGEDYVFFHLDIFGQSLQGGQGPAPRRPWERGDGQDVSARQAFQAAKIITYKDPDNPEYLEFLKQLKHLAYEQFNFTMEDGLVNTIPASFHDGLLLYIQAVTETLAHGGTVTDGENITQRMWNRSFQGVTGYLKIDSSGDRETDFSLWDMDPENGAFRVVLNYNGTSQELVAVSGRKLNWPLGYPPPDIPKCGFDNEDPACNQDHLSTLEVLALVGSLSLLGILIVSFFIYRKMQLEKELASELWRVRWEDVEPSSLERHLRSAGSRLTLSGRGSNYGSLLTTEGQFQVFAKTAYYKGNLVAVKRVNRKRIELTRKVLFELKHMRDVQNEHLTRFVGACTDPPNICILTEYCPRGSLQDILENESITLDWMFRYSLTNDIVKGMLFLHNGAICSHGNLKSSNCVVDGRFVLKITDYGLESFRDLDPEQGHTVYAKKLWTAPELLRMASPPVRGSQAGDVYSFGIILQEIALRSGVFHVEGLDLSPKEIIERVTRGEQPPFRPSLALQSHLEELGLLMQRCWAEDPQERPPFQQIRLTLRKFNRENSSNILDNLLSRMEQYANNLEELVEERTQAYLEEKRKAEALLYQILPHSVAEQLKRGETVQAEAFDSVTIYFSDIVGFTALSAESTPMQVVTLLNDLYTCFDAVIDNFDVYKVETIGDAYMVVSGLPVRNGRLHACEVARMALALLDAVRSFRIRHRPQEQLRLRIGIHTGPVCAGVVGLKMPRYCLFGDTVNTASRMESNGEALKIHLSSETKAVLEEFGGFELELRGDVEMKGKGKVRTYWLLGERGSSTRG

As to `COc1cccc([C@H]2NC(=O)CC=C[C@H](C)[C@@H](c3cccc(OC)c3)NC(=O)CC=C[C@H]2C)c1`, the Potency result was “inactive”. In the case of `COc1ccc([C@]23Cc4ccccc4[C@H](O2)C2=C(CC4(CCCCC4)OC2=O)O3)cc1` it was “inactive”; in that of `CC(C)=CCN1C(=O)[C@]2(O[C@H](COc3ccccc3)CC3=C2CCC3)c2ccccc21`, “inactive”. Then `CC1=CC[C@@H](COc2ccccc2)O[C@@]2(C1)C(=O)N(Cc1ccc(Br)cc1)c1cccc(Br)c12`, with “inactive”; and `CCN1C(=S)NC(c2cccc(C(F)(F)F)c2)C(C(=O)OC)=C1C` (configuration not stated), with “inactive”.

On to `CCN1C(=NCc2cccc(C(F)(F)F)c2)NC(c2ccccc2)C(C(=O)OC)=C1C` (configuration not stated), for which the Potency entry was “inactive”. In the case of `Cc1cc(C)cc(-c2cc3c(c(-c4c(O)c(-c5cc(C)cc(C)c5)cc5c4CCCC5)c2O)CCCC3)c1` it was “inactive”.
